This note sets out measurements from PubChem BioAssay (NCI).

Test [1] in a line: NCI Yeast Anticancer Drug Screen. Data for the rad50 strain (AID 155).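 Note: 0% = growth of vehicle-only cultures of the same strain.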 Conditions: S. cerevisiae rad50 strain growth inhibition, stronger effect = higher value. The gist of the method: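 Growth of the mutant yeast was measured after compound exposure and referenced to vehicle-treated cultures.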
Test [2] is described as follows: NCI Yeast Anticancer Drug Screen. Data for the mec2-1 strain (AID 157). Conditions: S. cerevisiae mec2-1 strain, stronger effect = higher value. In a few lines:
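Compounds were applied to mec2-1 yeast cells. Their growth was then compared with that of vehicle-treated cultures to give growth inhibition.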

A short description of test [3]: NCI Yeast Anticancer Drug Screen. Data for the sgs1 mgt1 strain (AID 161).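 Note: 0% = growth of cultures given vehicle only.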 Conditions: S. cerevisiae sgs1 mgt1 strain, stronger effect = higher value. The gist of the method:
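Yeast cells carrying a defined DNA-repair defect were exposed to test compounds. Growth inhibition was measured relative to vehicle-treated controls.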

Test [4] in a line: NCI Yeast Anticancer Drug Screen. Data for the cln2 rad14 strain (AID 165).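 Note: 0% = growth equal to vehicle treated cultures.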 Conditions: S. cerevisiae cln2 rad14 strain, stronger effect = higher value. In a few lines: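 Strain: cln2 rad14 yeast, altered in cell cycle control and DNA damage repair. Read-out: growth inhibition vs vehicle.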
A short description of test [5]: NCI Yeast Anticancer Drug Screen. Data for the bub3 strain (AID 167). The settings on record: S. cerevisiae bub3 mutant strain, stronger effect = higher value. In a few lines:
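Whole-cell yeast assay. The mutant strain was incubated with compounds, and growth inhibition was determined by comparison with vehicle-treated cells.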

Test [6] can be described thus: NCI Yeast Anticancer Drug Screen. Data for the mlh1 rad18 strain (AID 175). Conditions: S. cerevisiae mlh1 rad18 strain growth inhibition, stronger effect = higher value. In a few lines:
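A repair-deficient yeast strain is exposed to test compound, and growth is scored relative to vehicle-treated controls.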

Where [7] appears, read: at 5.0 µM (retest, dose inferred, filed as 0.5).
The mark [8] stands for this setting: at 50.0 µM (retest, dose inferred, filed as 5.0).

SMILES strings stand for the structures. Where “and” joins values, the source holds several entries; their conditions need not be identical. Equal entries are not always repeated. Compounds without any hit were thinned out: in the full panel of roughly 79,000, 15% have a hit. More than one record can exist for a structure, and the calls need not agree. Calls of active or inactive are those of the source. Cut-off read from the data, not from the text of the source: active = growth inhibition above about 70%; inactive = the rest.

In the case of `Cn1c2nc3ccccc3c-2cc2ccccc21`, the growth inhibition in test [1] (setting [7]) was 44% (inactive); in test [1] (setting [8]), 85% (active); in test [1] (at 50.0 µM) it was 84% (active) and 85.2% (active); in test [2] (setting [7]), 27% (inactive); in test [2] (setting [8]), 75% (active); in test [2] (at 50.0 µM), 77.8% (active) and 71.2% (active). The growth inhibition in test [3] (setting [7]) was 38% (inactive); in test [3] (setting [8]), 83% (active); in test [3] (at 50.0 µM), 70% (inactive) and 68.5% (inactive); in test [4] (setting [7]), 41% (inactive); in test [4] (setting [8]) it was 74% (active); in test [4] (at 50.0 µM), 60.5% (inactive) and 59.4% (inactive). Also, the growth inhibition in test [5] (setting [7]) is 30% (inactive); in test [5] (setting [8]) it was 83% (active); in test [5] (at 50.0 µM), 70.8% (active) and 68.2% (inactive); in test [6] (setting [7]), 48% (inactive); in test [6] (setting [8]) it was 83% (active); in test [6] (at 50.0 µM), 76.7% (active) and 72.6% (active).

`CC(=O)Nc1ccc(S(=O)(=O)N(CCO)CCO)cc1`: the growth inhibition was -2% (inactive) in test [1] (setting [7]); -4% (inactive) in test [1] (setting [8]); 15.2% (inactive) in test [1] (at 50.0 µM); -12% (inactive) in test [2] (setting [7]); -5% (inactive) in test [2] (setting [8]); 98.5% (active) in test [2] (at 50.0 µM). For the same compound, the growth inhibition in test [3] (setting [7]) was -12% (inactive); in test [3] (setting [8]) it was -4% (inactive); in test [3] (at 50.0 µM), 40.5% (inactive); in test [4] (setting [7]), 0% (inactive); in test [4] (setting [8]) it was 1% (inactive); in test [4] (at 50.0 µM), 57% (inactive). For the same compound, the growth inhibition in test [5] (setting [7]) is -7% (inactive); in test [5] (setting [8]), 1% (inactive); in test [5] (at 50.0 µM) it was 80.7% (active); in test [6] (setting [7]) it was -20% (inactive); in test [6] (setting [8]), -9% (inactive); in test [6] (at 50.0 µM) it was 91.2% (active).

As for `Oc1ccc2ccccc2c1Cc1c(O)ccc2ccccc12`, the growth inhibition was -1% (inactive) in test [1] (setting [7]); 86% (active) in test [1] (setting [8]); 33% (inactive) and 99.2% (active) in test [1] (at 50.0 µM); 11% (inactive) in test [2] (setting [7]); 96% (active) in test [2] (setting [8]); 29.8% (inactive) and 22.7% (inactive) in test [2] (at 50.0 µM). For the same compound, the growth inhibition was 7% (inactive) in test [3] (setting [7]); 53% (inactive) in test [3] (setting [8]); 44.1% (inactive) and 99.5% (active) in test [3] (at 50.0 µM); -25% (inactive) in test [4] (setting [7]); 95% (active) in test [4] (setting [8]); 21.6% (inactive) and 97.8% (active) in test [4] (at 50.0 µM). For the same compound, the growth inhibition in test [6] (setting [7]) was -8% (inactive); in test [6] (setting [8]), 89% (active); in test [6] (at 50.0 µM), 16.4% (inactive) and 99.3% (active).

As for `O=[N+]([O-])c1ccc(N/N=C(/C=N/Nc2ccc([N+](=O)[O-])cc2)C(O)C(O)C(O)CO)cc1` (stereo not drawn), the growth inhibition was 44% (inactive) and 67% (inactive) in test [1] (setting [7]); 97% (active) and 96% (active) in test [1] (setting [8]); 97.7% (active) and 97.2% (active) in test [1] (at 50.0 µM); 48% (inactive) and 55% (inactive) in test [2] (setting [7]); 99% (active) and 98% (active) in test [2] (setting [8]); 97.8% (active) and 97.7% (active) in test [2] (at 50.0 µM). For the same compound, the growth inhibition is 44% (inactive) and 79% (active) in test [3] (setting [7]); 98% (active) in test [3] (setting [8]); 97.7% (active) and 97% (active) in test [3] (at 50.0 µM); 10% (inactive) and 27% (inactive) in test [4] (setting [7]); 94% (active) and 96% (active) in test [4] (setting [8]); 98% (active) and 97.8% (active) in test [4] (at 50.0 µM). The growth inhibition was 73% (active) and 90% (active) in test [5] (setting [7]); 98% (active) in test [5] (setting [8]); 98.2% (active) and 98.9% (active) in test [5] (at 50.0 µM); 70% (active) and 77% (active) in test [6] (setting [7]); 98% (active) in test [6] (setting [8]); 98.2% (active) and 97.6% (active) in test [6] (at 50.0 µM).

Regarding `CC1=CC(C)(C)Nc2ccc(CSc3ccccc3)cc21`, the growth inhibition in test [1] (setting [7]) was 7% (inactive); in test [1] (setting [8]), 25% (inactive); in test [1] (at 50.0 µM), 8.1% (inactive) and 36.4% (inactive); in test [2] (setting [7]), -8% (inactive); in test [2] (setting [8]) it was -17% (inactive); in test [2] (at 50.0 µM), 11.9% (inactive) and 5.5% (inactive). In addition, the growth inhibition in test [3] (setting [7]) was -1% (inactive); in test [3] (setting [8]) it was 10% (inactive); in test [3] (at 50.0 µM), 12.4% (inactive) and 13.9% (inactive); in test [4] (setting [7]) it was -13% (inactive); in test [4] (setting [8]), 6% (inactive); in test [4] (at 50.0 µM) it was -1.1% (inactive) and 19.8% (inactive). The growth inhibition is -11% (inactive) in test [5] (setting [7]); 6% (inactive) in test [5] (setting [8]); 29.3% (inactive) and 60.9% (inactive) in test [5] (at 50.0 µM); 23% (inactive) in test [6] (setting [7]); 16% (inactive) in test [6] (setting [8]); 37.4% (inactive) and 15.6% (inactive) in test [6] (at 50.0 µM).

Turning to `COC(=O)[C@]1(C)CCC[C@]2(C)c3cc(C(C)=O)c(C(C)C)cc3CC[C@@H]12`, the growth inhibition was -1% (inactive) in test [1] (setting [7]); -11% (inactive) in test [1] (setting [8]); 92.5% (active) and -4.55% (inactive) in test [1] (at 50.0 µM); 7% (inactive) in test [2] (setting [7]); 10% (inactive) in test [2] (setting [8]); 95.5% (active) and -11.9% (inactive) in test [2] (at 50.0 µM). Besides, the growth inhibition in test [3] (setting [7]) was -4% (inactive); in test [3] (setting [8]) it was -27% (inactive); in test [3] (at 50.0 µM), 93.5% (active) and -5.45% (inactive); in test [4] (setting [7]), -1% (inactive); in test [4] (setting [8]), -2% (inactive); in test [4] (at 50.0 µM) it was 99.5% (active) and -40.8% (inactive). Besides, the growth inhibition was 1% (inactive) in test [5] (setting [7]); 0% (inactive) in test [5] (setting [8]); 98.5% (active) and -5.05% (inactive) in test [5] (at 50.0 µM); -2% (inactive) in test [6] (setting [7]); 8% (inactive) in test [6] (setting [8]); 97% (active) and -12.2% (inactive) in test [6] (at 50.0 µM).

Consider `CN1CCN(CCCN2c3ccccc3Sc3ccc(C(F)(F)F)cc32)CC1`, for which the growth inhibition in test [1] (setting [7]) is -13% (inactive) and -1% (inactive); in test [1] (setting [8]) it was 98% (active) and 94% (active); in test [1] (at 50.0 µM) it was 98.8% (active) and 83.9% (active); in test [2] (setting [7]), -9% (inactive) and -29% (inactive); in test [2] (setting [8]) it was 98% (active) and 70% (active); in test [2] (at 50.0 µM), 99.2% (active) and 83.9% (active). Also, the growth inhibition in test [3] (setting [7]) was -7% (inactive) and 0% (inactive); in test [3] (setting [8]) it was 95% (active) and 73% (active); in test [3] (at 50.0 µM), 99.2% (active) and 84.9% (active); in test [4] (setting [7]), -31% (inactive) and 3% (inactive); in test [4] (setting [8]), 84% (active) and 78% (active); in test [4] (at 50.0 µM), 98% (active) and 84.7% (active). The growth inhibition in test [5] (setting [7]) is -13% (inactive) and -27% (inactive); in test [5] (setting [8]), 98% (active) and 95% (active); in test [5] (at 50.0 µM), 99.2% (active) and 86.2% (active); in test [6] (setting [7]), -8% (inactive) and -9% (inactive); in test [6] (setting [8]), 99% (active) and 96% (active); in test [6] (at 50.0 µM), 99.6% (active).
